A selection: hits, their analogues and other compounds. The true share with any hit is near 2.3%.
AmpC inh no detg: blocks E. coli AmpC beta-lactamase in detergent-free assay; Potency, µM (series often up to 57.1 µM), hits mostly inhibitors; AmpC nitrocefin hydrolysis, absorbance 480 nm, 0.0001% Triton; 0.52% of 330,000 active; note: nearly all actives have a fitted effect of over 20% in size
Target sequence (P00811 whole entry, looked up): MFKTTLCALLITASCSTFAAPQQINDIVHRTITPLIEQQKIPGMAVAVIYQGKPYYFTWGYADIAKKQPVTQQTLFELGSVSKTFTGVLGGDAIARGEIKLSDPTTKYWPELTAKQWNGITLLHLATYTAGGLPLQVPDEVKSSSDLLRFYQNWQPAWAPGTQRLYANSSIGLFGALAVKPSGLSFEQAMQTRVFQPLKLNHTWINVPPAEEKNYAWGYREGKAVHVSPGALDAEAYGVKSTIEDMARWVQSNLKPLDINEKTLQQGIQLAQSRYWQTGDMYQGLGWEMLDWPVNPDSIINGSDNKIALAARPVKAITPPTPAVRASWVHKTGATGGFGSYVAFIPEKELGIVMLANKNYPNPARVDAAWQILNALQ
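AmpC (5.3 nM in the dispensed reagent) in 20 mM phosphate pH 7.0 with 0.01% (detergent screen) or 0.0001% Triton X-100 was preincubated with compounds for 15 min at room temperature. Nitrocefin was then added from an 800 uM solution, and hydrolysis was followed at 480 nm.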
AMA1-RON2 inh: inhibitors of Plasmodium falciparum AMA1-RON2 interaction | Potency, µM (top dose mostly 58.2 µM), hits mostly inhibitors | 0.2% of 360,000 active | AlphaScreen AMA1-biotinylated RON2 peptide binding | AID 720542; note: nearly all actives have a fitted effect of over 45% in size
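AMA1 (3D7) with his tag at 25 nM final met compounds first, then biotinylated RON2 peptide at 25 nM; detection used donor plus acceptor beads, 10 µg/mL apiece, read by AlphaScreen after 30 min at room temperature.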
LASV entry inh: Lassa virus entry inhibition | Lassa virus pseudotype entry inhibition, cell reporter | Potency, µM (doses to about 37.9 µM), usual class: inhibitors | 1.2% of 300,000 active | AID 540256; calls by dose curve; tested in HEK293 cells; note: nearly all actives have a fitted effect of over 50% in size
MARV entry inh: blocks Marburg virus binding to or entry into cells. Marburg virus pseudotyped entry inhibition, cell reporter. Potency, µM (highest dose often 37.8 µM), usual class: inhibitors. 1.8% of 300,000 active. AID 540276; calls by dose curve; tested in HEK293 cells
AmpC detergent: inhibitors of E. coli AmpC beta-lactamase with detergent; 0.041% of 370,000 active; Potency, µM (highest dose often 114 µM), most hits filed as inhibitors; AmpC hydrolysis of nitrocefin, absorbance 480 nm, 0.01% Triton; P00811; AID 485294; note: nearly all actives have a fitted effect of over 25% in size
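AmpC (5.3 nM in the dispensed reagent) in 20 mM phosphate pH 7.0 with 0.01% (detergent screen) or 0.0001% Triton X-100 was preincubated with compounds for 15 min at room temperature. Nitrocefin was then added from an 800 uM solution, and hydrolysis was followed at 480 nm.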
Numbers stand for hits; - = inactive; ? = inconclusive; . = no result given; ! = a repeat was not active; [ ] = remark or other dose. Unless noted, calls come from the whole dose curve; as a rule, active = well fitted curve in the direction sought with a large enough effect; inconclusive = small, poorly fitted or top-dose-only effect, or another doubt; inactive = no such curve, though single readings can be large; an effect the other way counts as inactive or inconclusive.

SMILES | AmpC inh no detg | AMA1-RON2 inh | LASV entry inh | MARV entry inh | AmpC detergent
O=S(=O)(c1ccc(Cl)cc1)N1CCN(Cc2c[nH]c3ccccc23)CC1 | - | - | - | ? | -
Cc1ccc(N(C)C(=O)Cn2cnc3onc(-c4ccc(F)cc4)c3c2=O)cc1C | . | . | - | . | -
COc1ccc(NC(=O)N2CCN(S(=O)(=O)c3ccc4c(ccn4C)c3)CC2)cc1OC | . | . | - | . | -
CCN=C1S/C(=C\c2ccc(O)c(OCC)c2)C(=O)N1CC | - | - | 13µM | ? | -
Cc1nn(-c2nnc(NC3CCCCC3)nn2)c(C)c1Br | - | -[11.6 µM] | ? | 3.5µM | 100µM
O=C(c1cc(-c2ccncc2)nc2ccccc12)N1CCN(c2ncccn2)CC1 | - | - | - | 1.1µM | .
Cc1nn(-c2ccc(N3CCCC3)nn2)c(C)c1CCC(=O)NCc1ccc(F)cc1 | . | . | - | . | -
CCOc1ccc(NC(=O)C(C)Sc2nnc3cc(C)c4ccccc4n23)cc1 (stereo not given) | . | . | - | - | -
COC(=O)C(NC(=O)c1ccc(F)cc1)(Nc1ncc(S(=O)(=O)c2ccc([N+](=O)[O-])cc2)s1)C(F)(F)F (stereo not given) | 8.9µM | - | ? | ? | -
CCOC(=O)CN1C(=O)NC(c2ccc(Br)cc2)C(C(=O)OC)=C1C (stereo not given) | . | . | . | - | .
C=C1C(=O)C2=CC1CCC(=O)C1(C)CCC(OC(C)=O)C(C)(C)C1CC2O (stereo not given) | . | - | 13µM | ? | .
CN(CCO)C[C@H](O)Cn1cnc2c1c(=O)n(C)c(=O)n2C (tested in a mixture with another compound) | . | . | . | - | .
COc1ccccc1N1CCN(CC(O)COc2cccc3ccccc23)CC1 (stereo not given) | - | - | 21µM! | ? | ?
CN(C1=C(N2CCCCC2)C(=O)c2ccccc2C1=O)c1ccccc1 | - | 9.5µM | ? | ? | -
COc1ccccc1C1CCCN1Cc1nc(-c2cc3c(cc2Cl)OCO3)oc1C (stereo not given) | - | - | ? | ? | -
CCN1CCN(C(c2nnnn2Cc2ccc3c(c2)OCO3)C(C)C)CC1 (stereo not given) | - | - | - | - | -
NC(=O)CNCCC(c1ccccc1)c1ccccc1 | - | - | - | 11.2µM! | ?
CC1=C(Nc2ccc(C(=O)O)cc2)C(=O)c2ccccc2C1=O | - | - | . | . | -
N#CC1=C(N)OC2=C(CC/C2=C\c2ccc(F)cc2)C1c1ccc(F)cc1 (stereo not given) | - | . | . | . | -
Cc1c(Br)c([N+](=O)[O-])nn1CCCC(=O)N1CCN(c2ccccc2)CC1 | - | - | - | 13µM | -
CSc1ccc(C(=S)N2CCN(Cc3ccccc3)CC2)cc1 | - | - | 16µM | - | -
COc1cc(NC(=O)CC(c2ccc(C)cc2)N2Cc3ccccc3C2=O)cc(OC)c1 (stereo not given) | . | . | - | . | -
COc1ccc(CC2(C)OC(c3ccc(C)cc3)=NN2C(C)=O)cc1 (stereo not given) | - | - | ? | - | -
Cc1c(N2C(=O)S[C@H](CC(=O)O)C2=O)c(=O)n(-c2ccccc2)n1C | . | . | . | - | .
O=C1C(NS(=O)(=O)c2ccc(Br)cc2)=C(N2CCCCC2)C(=O)c2ccccc21 | - | 16µM | . | . | -
SMILES | AmpC inh no detg | AMA1-RON2 inh | LASV entry inh | MARV entry inh | AmpC detergent
CCN(CC)c1ccc(NC(=O)c2ccc3c(c2)c(C)c(C)n3C)cc1 | - | 7.9µM | . | ? | -
Cc1ccc(Nc2ccc(N3CCN(C(=O)c4cccc([N+](=O)[O-])c4)CC3)nn2)cc1 | . | . | - | . | -
CCCN(CCC)[C@H]1CCc2c(F)ccc(O)c2C1 | . | . | - | 11µM | .
Cc1ncc(N=Nc2ccc(F)cc2)c(-c2ccc(Cl)cc2)n1 | 0.398µM | - | - | - | -
CN(C)CC/C=C1/c2ccccc2COc2ccccc21 | - | . | . | . | -
COc1ccc(C2NCc3ccc4c(c3-n3cccc32)OCO4)cc1O (stereo not given) | - | - | ? | 0.63µM | ?
COc1cc2c(cc1Nc1nc(Nc3ccsc3C(N)=O)c3cc[nH]c3n1)N(C(=O)CN(C)C)CCC2 | . | . | 0.07µM | . | .
O=C(NCCc1cnc[nH]1)c1cccs1 | - | - | . | . | -
CCc1nc2ccc(C(=O)NCCCN3CCN(c4ccccc4F)CC3)cc2nc1CC | - | - | ? | 10µM | -
O=C(CSc1nnnn1-c1ccccc1Cl)Nc1ccc2c(c1)OCCO2 | 32µM | - | . | - | -
Cc1ccc(/C=C/C2=NN(Cc3ccc(Cl)c(Cl)c3)C(=O)CC2)cc1 | - | - | - | - | -
CC(C)C[C@H](N)c1nnc(S(=O)(=O)Cc2ccc(F)cc2)o1 | 2µM | - | ? | ? | 1.4µM
Cc1ccc(NC(=O)C2CCCN(c3ncnc4c3nc3n4CCCCC3)C2)c(Br)c1 (stereo not given) | . | . | - | . | -
Cc1ccc(NC(=O)CC2CC2)cc1-c1ccc(C(=O)NCC2CC2)cc1 | . | . | 3.97µM | . | .
O=C(Nc1ccccc1O)c1ccc(NS(=O)(=O)c2cccc3cccnc23)cc1 | 16µM | - | . | . | -
O=C(CSCc1cnn(-c2ccccc2)c1-n1cccc1)NCc1ccc(F)cc1 | . | . | - | - | -
COC(=O)CC1c2cc(OC)c(OC)cc2CCN1C(=O)Nc1ccc(C)cc1Cl (stereo not given) | . | . | - | . | -
CCCN1C(=O)c2cc(C(=O)NC3CCCCCC3)ccc2C1O (stereo not given) | 1.41µM | - | . | . | ?
Cc1ccc(NC(=O)Cc2cc(C(=O)O)c3ccccc3n2)c(C)c1 | - | - | 14.6µM | 11.6µM | -
COc1ccc(C)cc1-n1nnc(C(=O)Nc2cccc(SC)c2)c1C | . | . | - | - | -
Cn1c(=O)c2c(nc(N3CCN(c4ccccn4)CC3)n2Cc2ccccc2Cl)n(C)c1=O | - | - | 20.6µM | ? | -
Cc1ccccc1-c1nc(-c2ccccn2)no1 | - | - | 1.26µM | ? | -
COc1ccc(C(=O)Nc2cccc(/C=C(\CCC(=O)O)c3nc4ccccc4s3)c2)cc1 | - | - | . | . | -
CCN(CCNC(=O)Nc1ccc(Cl)cc1)c1ccccc1 | - | - | 15.8µM | ? | -
CCOc1cc(CNc2ccc(O)cc2)cc(Br)c1OCc1ccccc1F | 4µM | - | ? | - | -
SMILES | AmpC inh no detg | AMA1-RON2 inh | LASV entry inh | MARV entry inh | AmpC detergent
CNC(=O)N1c2ccccc2CCc2ccccc21 | - | - | . | . | -
CC1(C)CN(CCc2ccccc2)C(=O)[C@@H]1CC(=O)Nc1ccccc1 | . | . | - | . | .
CCCc1nc2ccccc2c(=O)n1CCc1ccccc1 | - | - | 2.5µM | ? | -
O=C(N/N=C1/CCSC1)c1cc(Br)ccc1O | - | - | - | - | -
CN1C(=S)S[C@@H](N(O)C(=O)Nc2ccccc2)C1(C)C | . | . | . | - | .
CCCN(CCC)CCCNC(=O)C1CCN(c2nc3ccc(CC)cc3s2)CC1 | . | . | - | - | -
N#C/C(C(=O)NCc1ccco1)=C1\S[C@@H](Cc2ccc(Cl)cc2)C(=O)N1c1ccccc1 | . | . | . | - | .
Cc1ccc(C(=O)Nc2ncc(Cc3ccc(F)cc3)s2)o1 | 31.6µM | - | ? | ? | ?
CCOC(=O)c1cccc(NC(=O)c2ncoc2-c2ccco2)c1 | . | . | - | . | -
